Results filed as inconclusive are left out. The source made the active and inactive calls. Unless noted, calls follow the shape of the full dose curve.
Experiments:
[1] = Nuclear factor erythroid 2-related factor 2/antioxidant responsive element (Nrf2/ARE) small molecule agonists: qHTS cell viability counter screen in human keratinocytes (AID 1919968; active = well fitted curve in the direction sought with a large enough effect in the repeat runs; an effect the other way counts as inactive or inconclusive; also: nearly all actives have a fitted effect of over 55% in size)
Procedure, shortened: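 Stably transfected HaCaT (KeratinoSens), 1,500/well. Test agents in DMSO were applied for 23 h, 37 C/5% CO2. CellTiter-Fluor was incubated 1 h before the fluorescence read.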

[2] = Nuclear factor erythroid 2-related factor 2/antioxidant responsive element (Nrf2/ARE) small molecule agonists: luciferase reporter gene qHTS assay in human keratinocytes (AID 1919969); also: nearly all actives have a fitted effect of over 35% in size
[3] = molecular target: Gonadotropin-releasing hormone receptor (Homo sapiens) (UniProt P30968); test: Human gonadotropin-releasing hormone receptor (GnRHR) small molecule agonists, calcium flux assay in GnRHR-HEK293 cells (AID 1920063); also: nearly all actives have a fitted effect of over 35% in size
Procedure, shortened: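 Stable human GnRHR HEK293 line. 18 h plating, then calcium dye for 1 h at 37 C. Agonist-mode compound addition from DMSO stocks; fluorescence monitored 3 min.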

[4] = molecular target: KiSS-1 receptor (Homo sapiens) (UniProt Q969F8); test: Human kisspeptin (KISS1R) small molecule agonists, calcium flux assay in KISS1R-HEK293 cells (AID 1920064; active = well fitted curve in the direction sought with a large enough effect in the repeat runs; an effect the other way counts as inactive or inconclusive)
Procedure, shortened: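 After overnight (18 h) culture at 37 C/5% CO2, human KISS1R-HEK293 cells received calcium dye for 1 h, then test compound; emission at 540 nm (excitation 480 nm) was tracked for 3 min.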

[5] = G protein-coupled receptor (GPCR) small molecule agonists, calcium flux assay: HEK293 wild type cell line counter screen (AID 1920065)
Procedure, shortened: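 Following 18 h incubation at 37 C/5% CO2, plates got calcium dye for 1 h; compounds, ATP or DMSO were then pinned in and fluorescence followed kinetically (480/540 nm).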

[6] = p53 small molecule agonists, cell-based qHTS assay with human liver microsomes (AID 1963577)
Procedure, shortened: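 Cells carrying a p53-responsive bla reporter were rested 5 h (37 C, 5% CO2) before compound transfer. Human liver microsomes plus NADPH, 0.5 mg/mL final apiece, supplied metabolism during the 16 h 37 C exposure.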

[7] = p53 small molecule agonists, cell-based qHTS assay with rat liver microsomes (AID 1963578)
Procedure, shortened: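 Fluorescence from a beta-lactamase reporter under a p53 response element was measured after cells had been incubated 16 h at 37 C with test compound and rat liver microsomes plus NADPH (0.5 mg/mL final each).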

[8] = p53 small molecule agonists, cell-based qHTS assay with human liver microsomes: qHTS cell viability counter screen (AID 1963579); also: nearly all actives have a fitted effect of over 45% in size
Procedure, shortened: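 Seed p53RE-bla cells at 4,000 per well; incubate 5 h at 37 C; add compound, human liver microsomes and NADPH; incubate 16 h at 37 C; add CellTiter-Glo; after 30 min at room temperature, read luminescence.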

[9] = p53 small molecule agonists, cell-based qHTS assay with rat liver microsomes: qHTS cell viability counter screen (AID 1963580); also: nearly all actives have a fitted effect of over 45% in size
Procedure, shortened: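 Cytotoxicity counter screen: intracellular ATP measured by CellTiter-Glo luminescence in the same wells as the beta-lactamase reporter read, on HCT-116 p53RE-bla cells exposed 16 h at 37 C to compounds with rat liver microsomes and NADPH, each 0.5 mg/mL final.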

[10] = p53 small molecule agonists, cell-based qHTS assay: qHTS cell viability counter screen (AID 1963581); also: nearly all actives have a fitted effect of over 45% in size
Procedure, shortened: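 qHTS counter screen: 16 h compound exposure at 37 C of p53RE-bla HCT-116 cells (4,000 per well, seeded 5 h prior), cell viability by ATP luminescence.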

[11] = p53 small molecule agonists, cell-based qHTS assay (AID 1963582; active = well fitted activation curve with a large enough effect in the signal ratio in the repeat runs, not every such curve was filed as active; the % refers to the signal ratio)
Procedure, shortened: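 Measured: fluorescence from cleaved LiveBLAzer substrate. System: p53RE-bla cells, 16 h compound treatment at 37 C, 2 h substrate step at room temperature.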

[12] = molecular target: 5-hydroxytryptamine receptor 2A (Homo sapiens) (UniProt P28223); test: 5-hydroxytryptamine receptor 2A (HTR2A) small molecule antagonists, cell-based qHTS assay (AID 1963586); also: nearly all actives have a fitted effect of over 45% in size
Procedure, shortened: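 CHO cells stably expressing human HTR2A were plated for 18 h at 37 C, then loaded with calcium dye for 1 h. Compounds were preincubated 5 min at room temperature before DOI (4 nM solution) was added. Kinetic fluorescence was read for 3 min.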

[13] = molecular target: 5-hydroxytryptamine receptor 2A (Homo sapiens) (UniProt P28223); test: 5-hydroxytryptamine receptor 2A (HTR2A) small molecule agonists, cell-based qHTS assay (AID 1963587); also: nearly all actives have a fitted effect of over 30% in size
Procedure, shortened: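 CHO cells stably expressing human HTR2A, plated 18 h, loaded with calcium dye 1 h at 37 C. Agonist mode: compounds added and intracellular calcium fluorescence recorded kinetically for 2 min at 1 sec intervals.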

[14] = molecular target: Muscarinic acetylcholine receptor M1 (Homo sapiens) (UniProt P11229); test: Cholinergic receptor muscarinic 1 (CHRM1) small molecule antagonists, cell-based qHTS assay (AID 1963588); also: nearly all actives have a fitted effect of over 40% in size
Procedure, shortened: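 Compounds were tested at 15 concentrations in three independent runs. Dye-loaded CHRM1-CHO cells were exposed 5 min at room temperature before stimulation by acetylcholine added at 50nM. Intracellular calcium was read kinetically on FDSS for 3 min.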

[15] = molecular target: Muscarinic acetylcholine receptor M1 (Homo sapiens) (UniProt P11229); test: Cholinergic receptor muscarinic 1 (CHRM1) small molecule agonists, cell-based qHTS assay (AID 1963589); also: nearly all actives have a fitted effect of over 35% in size
Procedure, shortened: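 Kinetic fluorescence (1 s intervals) of calcium-sensitive dye in human M1 CHO cells after compound addition; cells pre-incubated 18 h at 37 C/5% CO2 and dye-loaded 1 h.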

[16] = cAMP Responsive Elements (CRE) small molecule agonists, cell-based qHTS assay (AID 1963590)
Procedure, shortened: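 Test agents in DMSO were incubated 3 h at 37 C/5% CO2 with CRE-bla HEK 293T cells seeded 18 h earlier; LiveBLAzer B/G FRET substrate was added and read after 2 h at room temperature.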

[17] = cAMP Responsive Elements (CRE) small molecule antagonists, cell-based qHTS assay (AID 1963591; active = well fitted inhibition curve with a large enough effect in the signal ratio in the repeat runs, not every such curve was filed as active; the % refers to the signal ratio)
Procedure, shortened: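 Reporter line CRE-bla HEK 293T in dialyzed-FBS DMEM; cells preincubated 18 h, treated 3 h with compound plus NKH477 (0.25 uM final); LiveBLAzer FRET, 2 h RT.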

[18] = molecular target: Beta-2 adrenergic receptor (Homo sapiens) (UniProt P07550); test: Adrenergic beta2 receptor (ADRB2) small molecule antagonists, cell-based qHTS assay (AID 1963592); also: series mostly up to about 92 µM; nearly all actives have a fitted effect of over 50% in size
Procedure, shortened: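 Assay format: CHO-ADRB2 cells, 18-20hr seeding at 37C/5% CO2, then compound plus 1nM isoproterenol agonist mix for 0.5hr RT. Homogeneous time-resolved fluorescence cAMP detection after 1hr, expressed as 665/615 nm ratio.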

[19] = molecular target: Beta-2 adrenergic receptor (Homo sapiens) (UniProt P07550); test: Adrenergic beta2 receptor (ADRB2) small molecule agonists, cell-based qHTS assay (AID 1963593);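 also: CHO cells stably overexpressing human ADRB2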
Procedure, shortened: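 CHO cells stably over-expressing ADRB2 were plated overnight at 37C, then dosed with compounds plus a stimulation mix containing 100uM IBMX and 25uM Ro-20-1724 for 0.5hr at room temperature. cAMP was measured by HTRF competition, 1hr.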

[20] = molecular target: D(2) dopamine receptor (Homo sapiens) (UniProt P14416); test: Dopamine D2 receptor (DRD2) small molecule agonists, cell-based qHTS assay (AID 1963594); also: nearly all actives have a fitted effect of over 35% in size
Procedure, shortened: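 HEK293 cells stably expressing human DRD2, pre-treated with PDE inhibitor Ro20-1724 (0.1 mM final) and compound 10 min at room temperature, then stimulated with NKH477 (200nM […]) for 30 min. cAMP read by HTRF (665/620 nm).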
% is scaled to controls: 0 for no effect and ±100 for the full control effect.

Chain of KiSS-1 receptor (Homo sapiens) (Q969F8 whole entry, looked up): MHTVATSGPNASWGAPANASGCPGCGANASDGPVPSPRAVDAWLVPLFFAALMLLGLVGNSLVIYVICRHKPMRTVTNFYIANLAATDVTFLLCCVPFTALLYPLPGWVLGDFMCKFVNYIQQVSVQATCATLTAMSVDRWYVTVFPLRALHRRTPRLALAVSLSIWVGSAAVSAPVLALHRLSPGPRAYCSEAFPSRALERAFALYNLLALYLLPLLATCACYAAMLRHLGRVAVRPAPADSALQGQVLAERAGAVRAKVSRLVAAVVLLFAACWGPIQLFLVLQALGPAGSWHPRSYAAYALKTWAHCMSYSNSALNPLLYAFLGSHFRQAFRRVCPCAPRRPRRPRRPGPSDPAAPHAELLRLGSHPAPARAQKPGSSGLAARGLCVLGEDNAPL
Chain of Beta-2 adrenergic receptor (Homo sapiens) (P07550 whole entry, looked up): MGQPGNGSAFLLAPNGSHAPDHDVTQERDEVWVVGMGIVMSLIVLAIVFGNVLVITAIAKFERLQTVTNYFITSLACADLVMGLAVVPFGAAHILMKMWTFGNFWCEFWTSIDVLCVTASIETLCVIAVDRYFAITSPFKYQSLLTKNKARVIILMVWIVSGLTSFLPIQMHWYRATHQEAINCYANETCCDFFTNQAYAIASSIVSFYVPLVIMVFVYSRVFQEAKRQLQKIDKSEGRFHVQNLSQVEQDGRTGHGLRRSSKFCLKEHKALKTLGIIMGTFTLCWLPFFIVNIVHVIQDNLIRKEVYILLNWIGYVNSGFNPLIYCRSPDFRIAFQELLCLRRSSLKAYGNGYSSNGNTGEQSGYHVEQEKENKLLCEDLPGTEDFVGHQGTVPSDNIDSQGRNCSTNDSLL
Chain of D(2) dopamine receptor (Homo sapiens) (P14416 whole entry, looked up): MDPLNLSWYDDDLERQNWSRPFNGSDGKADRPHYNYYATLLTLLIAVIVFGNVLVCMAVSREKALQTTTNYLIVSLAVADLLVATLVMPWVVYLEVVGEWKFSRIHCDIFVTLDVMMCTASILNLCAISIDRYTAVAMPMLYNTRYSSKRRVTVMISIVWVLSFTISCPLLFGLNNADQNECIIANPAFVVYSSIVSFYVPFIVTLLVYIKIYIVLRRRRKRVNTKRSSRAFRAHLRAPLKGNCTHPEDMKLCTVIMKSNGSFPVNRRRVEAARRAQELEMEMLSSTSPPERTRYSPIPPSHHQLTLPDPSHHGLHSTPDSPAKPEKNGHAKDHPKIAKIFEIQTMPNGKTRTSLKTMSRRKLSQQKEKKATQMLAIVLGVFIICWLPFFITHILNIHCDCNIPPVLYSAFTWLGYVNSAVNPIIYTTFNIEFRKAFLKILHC
Chain of Gonadotropin-releasing hormone receptor (Homo sapiens) (P30968 whole entry, looked up): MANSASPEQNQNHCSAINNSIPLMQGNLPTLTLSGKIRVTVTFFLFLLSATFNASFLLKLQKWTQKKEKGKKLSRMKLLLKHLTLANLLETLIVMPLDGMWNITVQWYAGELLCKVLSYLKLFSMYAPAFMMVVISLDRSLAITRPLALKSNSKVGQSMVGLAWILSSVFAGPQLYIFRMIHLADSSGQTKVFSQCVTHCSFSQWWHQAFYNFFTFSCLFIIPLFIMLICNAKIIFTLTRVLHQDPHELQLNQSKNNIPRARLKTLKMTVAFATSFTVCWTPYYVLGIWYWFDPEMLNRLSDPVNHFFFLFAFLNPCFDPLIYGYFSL
Chain of 5-hydroxytryptamine receptor 2A (Homo sapiens) (P28223 whole entry, looked up): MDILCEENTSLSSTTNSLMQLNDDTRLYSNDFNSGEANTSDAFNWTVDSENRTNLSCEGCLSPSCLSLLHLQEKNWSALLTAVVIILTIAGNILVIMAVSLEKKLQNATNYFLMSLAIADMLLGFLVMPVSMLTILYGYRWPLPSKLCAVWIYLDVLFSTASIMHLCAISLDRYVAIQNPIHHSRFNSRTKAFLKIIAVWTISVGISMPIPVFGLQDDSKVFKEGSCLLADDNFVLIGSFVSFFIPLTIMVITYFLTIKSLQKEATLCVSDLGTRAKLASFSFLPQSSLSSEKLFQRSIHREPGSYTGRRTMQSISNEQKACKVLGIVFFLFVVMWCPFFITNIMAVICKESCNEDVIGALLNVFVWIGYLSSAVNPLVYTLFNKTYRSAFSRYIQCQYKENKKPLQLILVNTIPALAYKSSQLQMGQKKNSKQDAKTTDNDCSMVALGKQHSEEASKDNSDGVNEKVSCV
Chain of Muscarinic acetylcholine receptor M1 (Homo sapiens) (P11229 whole entry, looked up): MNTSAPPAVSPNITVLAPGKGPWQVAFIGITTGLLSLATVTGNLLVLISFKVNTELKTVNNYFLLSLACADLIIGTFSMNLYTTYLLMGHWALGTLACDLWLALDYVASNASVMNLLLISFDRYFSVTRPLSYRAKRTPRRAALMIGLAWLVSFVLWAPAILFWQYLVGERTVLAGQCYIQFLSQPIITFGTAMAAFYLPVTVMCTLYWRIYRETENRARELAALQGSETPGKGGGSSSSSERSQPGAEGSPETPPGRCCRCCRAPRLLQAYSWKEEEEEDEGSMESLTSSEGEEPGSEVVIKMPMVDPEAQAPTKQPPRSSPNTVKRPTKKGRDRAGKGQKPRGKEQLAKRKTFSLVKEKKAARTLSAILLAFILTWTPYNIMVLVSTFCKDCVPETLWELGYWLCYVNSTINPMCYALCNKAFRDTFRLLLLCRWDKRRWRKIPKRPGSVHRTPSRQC

CCOC(=O)c1cc(=O)c2c(OCC(COc3cccc4oc(C(=O)OCC)cc(=O)c34)OC(=O)[C@@H](N)CCCCN)cccc2o1
inactive: Potency [1] | Potency [2] | Potency [3] | Potency [4] | Potency [5] | Potency [6] | Potency [7] | Potency [8] | Potency [9] | Potency [10] | Potency [11] | Potency [12] | Potency [13] | Potency [14] | Potency [15] | Potency [16] | Potency [17] | Potency [18]

CCCc1cc(C(N)=S)ccn1
inactive: Potency [1] | Potency [2] | Potency [3] | Potency [4] | Potency [5] | Potency [6] | Potency [7] | Potency [8] | Potency [9] | Potency [10] | Potency [11] | Potency [12] | Potency [13] | Potency [14] | Potency [15] | Potency [16] | Potency [17] | Potency [18] | Potency [19] | Potency [20]

Nc1ccc(NCCO)c([N+](=O)[O-])c1
inactive: Potency [1] | Potency [2] | Potency [3] | Potency [4] | Potency [5] | Potency [6] | Potency [7] | Potency [8] | Potency [9] | Potency [10] | Potency [11] | Potency [12] | Potency [13] | Potency [14] | Potency [15] | Potency [16] | Potency [17]

[Cl][Eu]([Cl])[Cl]
inactive: Potency [1] | Potency [2] | Potency [3] | Potency [4] | Potency [5] | Potency [6] | Potency [7] | Potency [8] | Potency [9] | Potency [10] | Potency [11] | Potency [12] | Potency [13] | Potency [14] | Potency [15] | Potency [16] | Potency [17]

CC1=CC[C@@]23C[C@@H]1C(C)(C)[C@@H]2CC[C@H]3C
inactive: Potency [1] | Potency [2] | Potency [3] | Potency [4] | Potency [5] | Potency [6] | Potency [7] | Potency [8] | Potency [9] | Potency [10] | Potency [11] | Potency [12] | Potency [13] | Potency [14] | Potency [15] | Potency [16] | Potency [17] | Potency [18] | Potency [19] | Potency [20]

COC(=O)c1ccc2cc(C(=O)OC)ccc2c1
inactive: activity change, negative = cytotoxicity [1] 1.05% [at 19 µM] | activity, positive = activation [2] 20.6% [at 19 µM] | activity change [3] 0.0273% [at 11.8 µM, hits give high values] | activation [4] 2.25% [at 15.8 µM] | activation [5] 0.0113% [at 11.8 µM] | activation [6] -11.1% [at 13.5 µM] | activation [7] -1.04% [at 13.6 µM] | activity change, negative = cytotoxicity [8] -6.68% [at 13.5 µM] | activity change, negative = cytotoxicity [9] -1.51% [at 13.5 µM] | activity change, negative = cytotoxicity [10] 11% [at 13.5 µM] | activation [11] -2.37% [at 13.5 µM] | activity, negative = inhibition [12] 2.21% [at 12.7 µM] | activation [13] -0.775% [at 15.9 µM] | activity, negative = inhibition [14] -8% [at 12.6 µM] | activation [15] 0.0556% [at 15.8 µM] | activation [16] -2.52% [at 19 µM] | activity change, negative = inhibition [17] -4.98% [at 18.9 µM] | activity change, negative = inhibition [18] -9.16% [at 19 µM] | activation [19] 21.2% [at 19 µM] | activation [20] -0.16% [at 19 µM]

O[C@@H]([C@H](O)[C@H](O)CBr)[C@H](O)CBr
inactive: Potency [1] | Potency [2] | Potency [3] | Potency [4] | Potency [5] | Potency [6] | Potency [7] | Potency [8] | Potency [9] | Potency [10] | Potency [11] | Potency [12] | Potency [13] | Potency [14] | Potency [15] | Potency [16] | Potency [17] | Potency [18] | Potency [19] | Potency [20]

Cc1cccc(C)c1NC(=O)CC12CCCN1CCC2
inactive: Potency [1] | Potency [2] | Potency [3] | Potency [4] | Potency [5] | Potency [6] | Potency [7] | Potency [8] | Potency [9] | Potency [10] | Potency [11] | Potency [12] | Potency [13] | Potency [14] | Potency [15] | Potency [16] | Potency [17] | Potency [18] | Potency [19] | Potency [20]

NCCNCCN
inactive: Potency [1] | Potency [2] | Potency [3] | Potency [4] | Potency [5] | Potency [6] | Potency [7] | Potency [8] | Potency [9] | Potency [10] | Potency [11] | Potency [12] | Potency [13] | Potency [14] | Potency [15] | Potency [16] | Potency [17] | Potency [18] | Potency [19] | Potency [20]

O=C1OC[C@H](Cc2cccc(O)c2)[C@H]1Cc1cccc(O)c1
inactive: Potency [1] | Potency [2] | Potency [3] | Potency [4] | Potency [5] | Potency [6] | Potency [7] | Potency [8] | Potency [9] | Potency [10] | Potency [11] | Potency [12] | Potency [13] | Potency [14] | Potency [15] | Potency [16] | Potency [17] | Potency [18] | Potency [19] | Potency [20]

COc1cc(C(=O)NCc2ccc(OCCN(C)C)cc2)cc(OC)c1OC
inactive: Potency [1] | Potency [2] | Potency [3] | Potency [4] | Potency [5] | Potency [6] | Potency [7] | Potency [8] | Potency [9] | Potency [10] | Potency [11] | Potency [12] | Potency [13] | Potency [14] | Potency [15] | Potency [16] | Potency [17] | Potency [18] | Potency [19] | Potency [20]

CCNc1cc(O)ccc1C
inactive: Potency [1] | Potency [2] | Potency [3] | Potency [4] | Potency [5] | Potency [6] | Potency [7] | Potency [8] | Potency [9] | Potency [10] | Potency [11] | Potency [12] | Potency [13] | Potency [14] | Potency [15] | Potency [16] | Potency [17] | Potency [18] | Potency [19] | Potency [20]

O=C(O)CNC(=O)c1ccccc1I
inactive: Potency [1] | Potency [2] | Potency [3] | Potency [4] | Potency [5] | Potency [6] | Potency [7] | Potency [8] | Potency [9] | Potency [10] | Potency [11] | Potency [12] | Potency [13] | Potency [14] | Potency [15] | Potency [16] | Potency [17] | Potency [18] | Potency [19] | Potency [20]

Reference: PubChem BioAssay (Tox21)
